The values below come from PubChem BioAssay.

The nature of test [1]: SU-DIPG-VI glioma cell viability, MIPE4.0 library, CellTiter-Glo luminescence, qHTS (AID 1347066; cut-off not given, nearly all actives have AC50 up to about 30 µM;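 further: cells exposed to compound for 48 hours before readout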). Particulars: CellTiter-Glo ATP luminescence. For orientation: Cellular ATP, detected with luciferase, serves as a proxy for viable cell number.
Test [2] is described as follows: inhibitors of Cryptococcus chitosan production, flow cytometry, Cibacron Brilliant Red staining (AID 1347148; call rule not given here;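 further: compound exposure lasted three days at 37 degrees C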). As to conditions: Cryptococcus neoformans chitosan, stronger effect = lower value; at 10 µM unless noted.
Test [3] can be described thus: phospholipid biosynthesis inhibitors in animal cells, primary screen, cell-based, LOPAC library, screen 4 (AID 1347384; call rule not given here). Particulars: phospholipid biosynthesis inhibition screen, at 10 µM.
Test [4] can be described thus: survival rescue of mitochondrial mutant cells in low glucose, primary screen, MELAS cybrids, Rieske KO mouse fibroblasts, CellTiter-Glo (AID 1508586;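 active means mean z-score across replicates of 1.96 or higher in either the MELAS or the Rieske mutant cell line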;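 further: z relative to plate mean and SD of compound and empty wells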).
For test [5], the target named is Mitogen-activated protein kinase 7 (Homo sapiens) (UniProt Q13164). As to the kind of experiment: ERK5 transactivation activators in reporter cells, primary screen, cell-based, HTS (AID 1508626;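 active means luciferase signal above three times the same-plate solvent-only control wells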;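 further: luciferase driven by Gal4-ERK5 fusion binding five Gal4 sites before minimal TATA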). Particulars: HeLa Gal4-ERK5 transactivation, 18 h, at 5 µM, stronger effect = higher value.
A short description of test [6]: viability rescue of complex I mutant cybrids, primary screen, cell-based, galactose medium, ATP luminescence (AID 1645843).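 Further: positive z means more ATP and so rescue of galactose-driven cybrid death.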 Particulars: complex I mutant cybrid cells, 72 h, stronger effect = higher value.
Test [7] can be described thus: LFS_MB_P medulloblastoma growth inhibition, cell-based, chromothripsis tumors, cisplatin or BGB combos (AID 1671449; in the data active means inhibition above about 80%;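 further: cells exposed for 96 hours; 0% = vehicle DMSO and 100% = killing by high DMSO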). As to conditions: LFS_MB_P medulloblastoma cells.
Test [8] can be described thus: HDN33 neuroblastoma growth inhibition, cell-based, chromothripsis tumors, cisplatin or BGB combos (AID 1671450; in the data active means inhibition above about 80%;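 further: cells exposed to compound for four days; 0% = vehicle DMSO and 100% = cell killing by high DMSO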). As to conditions: HDN33 neuroblastoma cells, stronger effect = higher value.
The nature of test [9]: ICB984 medulloblastoma cell growth inhibition, synergistic combos for chromothripsis tumors, cisplatin or BGB combos (AID 1671451; call rule not given here;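 further: cells exposed for 96 hours before readout; 0% = vehicle DMSO and 100% = killing by high DMSO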). Particulars: ICB984 medulloblastoma cells, drug combinations, stronger effect = higher value.
Test [10] in a line: LFS_MB_1R medulloblastoma cell growth inhibition, synergistic combos for chromothripsis tumors, cisplatin or BGB combos (AID 1671452; in the data active means inhibition above about 80%;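 further: cells exposed for 96 hours before readout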). Particulars: LFS_MB_1R medulloblastoma cells, stronger effect = higher value.
Test [11] can be described thus: HTB85 osteosarcoma cell growth inhibition, synergistic combos for chromothripsis tumors, BGB or cisplatin IC20 combos (AID 1671453; in the data active means inhibition above about 80%;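 further: cells exposed for 96 hours before readout; 0% = vehicle DMSO and 100% = high DMSO killing control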). As to conditions: HTB85 osteosarcoma cells, drug combinations, stronger effect = higher value.
Test [12] can be described thus: CRL2098 osteosarcoma cell growth inhibition, synergistic combos for chromothripsis tumors, BGB or cisplatin IC20 combos (AID 1671454; in the data active means inhibition above about 80%;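 further: cells exposed for 96 h before readout; 0% = vehicle DMSO and 100% = killing by high DMSO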). As to conditions: CRL2098 osteosarcoma cells, drug combinations, stronger effect = higher value.
A short description of test [13]: HD-MB03 medulloblastoma cell growth inhibition, synergistic combos for chromothripsis tumors, BGB or cisplatin IC20 combos (AID 1671455; in the data active means inhibition above about 83%;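 further: 0% = vehicle DMSO and 100% = high DMSO as cytotoxic control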). Particulars: HD-MB03 medulloblastoma cells, stronger effect = higher value.
For test [14], the target named is NAD(+) hydrolase SARM1 (Homo sapiens) (UniProt Q6SZW1). The experiment in a line: SARM1 TIR NADase inhibitors, cell lysate, NAD-Glo luminescence (AID 1508614;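 active means compound whose remaining NAD level is above about 45 nM, limit read from the data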). Particulars: SAM-TIR HEK293T lysate NADase, at 1 µM, stronger effect = higher value.
The nature of test [15]: SU-DIPG-XXV glioma cell viability, MIPE5.0 library, qHTS (AID 1347068; cut-off not given, nearly all actives have IC50 up to about 30 µM).
Where [16] appears, read: MELAS cybrid survival, CellTiter-Glo 48 h, stronger effect = higher value.
[17] abbreviates: Rieske KO mouse fibroblast survival, CellTiter-Glo 72 h.
[18] abbreviates: measured here: combination with BGB IC40, at 0.05 µM.

Values joined by “and” are separate entries in the source; they are usually repeats but may differ in a detail not shown here. Equal values may be shown once. Inconclusive results are not listed. Some structures have more than one record in an assay (separate samples or runs), and their calls can disagree. Active and inactive are the calls of the source.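 How the source made its calls, unless noted: active means z-score of at least 1.8 in each of two replicates, scored against plate mean and spread of sample wells; inactive means the rest.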

Chain of NAD(+) hydrolase SARM1 (Homo sapiens) (Q6SZW1 whole entry, looked up): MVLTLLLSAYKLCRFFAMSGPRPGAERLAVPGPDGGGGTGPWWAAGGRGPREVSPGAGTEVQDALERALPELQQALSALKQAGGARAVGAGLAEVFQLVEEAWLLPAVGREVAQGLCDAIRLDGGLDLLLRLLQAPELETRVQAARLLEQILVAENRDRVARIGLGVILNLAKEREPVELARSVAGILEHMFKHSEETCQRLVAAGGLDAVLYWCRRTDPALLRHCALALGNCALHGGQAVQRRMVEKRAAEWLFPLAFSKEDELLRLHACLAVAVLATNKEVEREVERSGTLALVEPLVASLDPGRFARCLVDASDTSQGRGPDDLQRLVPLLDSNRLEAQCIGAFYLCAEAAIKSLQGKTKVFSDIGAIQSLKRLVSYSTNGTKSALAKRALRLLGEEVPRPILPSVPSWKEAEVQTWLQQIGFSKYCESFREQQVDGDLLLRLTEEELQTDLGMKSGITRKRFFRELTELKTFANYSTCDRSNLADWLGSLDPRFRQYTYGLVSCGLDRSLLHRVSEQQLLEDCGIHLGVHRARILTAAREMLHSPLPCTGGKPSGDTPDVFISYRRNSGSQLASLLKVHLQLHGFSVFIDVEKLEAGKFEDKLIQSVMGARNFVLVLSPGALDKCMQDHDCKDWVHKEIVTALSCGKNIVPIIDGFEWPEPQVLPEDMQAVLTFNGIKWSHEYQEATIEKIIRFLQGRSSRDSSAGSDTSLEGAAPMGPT
Chain of Mitogen-activated protein kinase 7 (Homo sapiens) (Q13164 whole entry, looked up, the tested form may be a part): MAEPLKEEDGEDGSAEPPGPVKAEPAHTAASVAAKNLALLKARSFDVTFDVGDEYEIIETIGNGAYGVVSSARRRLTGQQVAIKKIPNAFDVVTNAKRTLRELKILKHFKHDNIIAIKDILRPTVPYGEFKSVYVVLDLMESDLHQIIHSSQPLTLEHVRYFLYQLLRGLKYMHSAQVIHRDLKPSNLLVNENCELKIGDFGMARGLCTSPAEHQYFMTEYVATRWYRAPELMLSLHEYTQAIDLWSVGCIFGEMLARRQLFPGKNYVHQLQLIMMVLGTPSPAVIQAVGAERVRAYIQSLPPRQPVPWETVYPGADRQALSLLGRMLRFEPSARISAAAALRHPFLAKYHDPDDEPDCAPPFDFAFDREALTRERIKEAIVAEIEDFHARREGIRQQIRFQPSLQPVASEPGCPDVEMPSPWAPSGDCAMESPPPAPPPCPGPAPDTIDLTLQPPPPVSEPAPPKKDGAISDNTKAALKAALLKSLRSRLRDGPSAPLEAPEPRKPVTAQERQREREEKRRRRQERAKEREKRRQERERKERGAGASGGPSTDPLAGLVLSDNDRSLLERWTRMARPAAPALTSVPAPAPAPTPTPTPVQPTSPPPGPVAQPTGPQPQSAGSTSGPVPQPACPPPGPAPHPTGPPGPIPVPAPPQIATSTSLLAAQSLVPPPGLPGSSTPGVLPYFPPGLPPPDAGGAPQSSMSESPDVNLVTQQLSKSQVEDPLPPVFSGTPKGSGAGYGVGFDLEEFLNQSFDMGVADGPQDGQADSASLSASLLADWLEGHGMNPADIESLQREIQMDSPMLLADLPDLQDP

As to `O=c1c(-c2ccc(O)cc2)coc2cc(O)cc(O)c12`, the outcome in test [1] and in test [3] was inactive. Further, the fold fluorescence in test [2] was 4.75 [at 185 µM] (inactive). Further, the z-score was -0.427 (inactive) in test [4] (setting [16]); 0.508 in test [4] (setting [17]); 1.99 (active) and 1.98 (inactive) in [6]. In [5], the luciferase signal was 276 AU (active). For the same compound, the inhibition (as a rule, the change of the read-out against control, counted positive when it falls) in test [7] (at 0.5 µM, stronger effect = higher value) is -9.97% (inactive) and -4.89% (inactive); in test [7] (measured here: combination with BGB IC20, at 0.005 µM) it was -17.8% and -1.45%; in test [7] (measured here: combination with BGB IC40, at 0.005 µM), -18% and -3.22%; in test [7] (setting [18]) it was -25.1% and -11.9%; in test [7] (measured here: combination with cisplatin, at 0.5 µM, stronger effect = higher value) it was -5.93% and -18.3%; in test [7] (measured here: combination with cisplatin, at 5 µM, stronger effect = higher value) it was 8.08% and 3.66%. Moreover, the inhibition in test [8] (BGB combo, at 5 µM) was -47.6% and 34.9%; in [8] (at 0.5 µM) it was -42.8% (inactive) and -12.6% (inactive); in test [8] (cisplatin combo, at 5 µM), -40% and 3.53%; in test [8] (measured here: with BGB IC20 combination, at 0.5 µM) it was -43.9% and -15.8%; in test [8] (measured here: with cisplatin IC20 combination, at 0.5 µM) it was -42.3% and -4.37%; in test [8] (single agent, at 5 µM), -15.6% and 2.01%. Further, the inhibition was 8.8% and -0.198% in test [9] (BGB IC20 combo, at 0.005 µM); -22.1% and -29.4% in [9] (BGB IC40 combo, at 0.005 µM); -7.4% and -6.46% in test [9] (BGB IC40 combo, at 0.05 µM); -34.3% (inactive) and -16.8% (inactive) in test [9] (at 0.5 µM); -11.3% and -9.44% in test [9] (cisplatin combo, at 0.05 µM); -39.9% and -21.8% in test [9] (cisplatin combo, at 0.5 µM). The inhibition in test [9] (cisplatin combo, at 5 µM) is -72.1% and -7.73%; in test [9] (measured here: 5 uM single agent, at 5 µM), -9.66% and -12.4%; in [10] (at 0.5 µM) it was -22.6% (inactive) and -10.7% (inactive); in test [10] (setting [18]), -45.5% and -14.8%; in [10] (measured here: combination with cisplatin, at 0.5 µM), -45.5% and -6.51%; in test [10] (measured here: combination with cisplatin, at 5 µM), -62.6% and -7.84%. Besides, the inhibition in test [11] (at 0.5 µM) was -23.1% (inactive) and -8.31% (inactive); in test [11] (measured here: with BGB IC20, at 0.5 µM) it was -24.9% and -17.6%; in test [11] (measured here: with BGB IC20, at 5 µM), -18.6% and -5.83%; in [11] (measured here: with cisplatin IC20, at 0.5 µM) it was -32.2% and -12.6%; in [11] (measured here: with cisplatin IC20, at 5 µM), -33.6% and -5.76%; in test [11] (single agent, at 5 µM) it was -0.415% and -6.72%. Besides, the inhibition in [12] (at 0.5 µM) was -89.3% (inactive) and -22.4% (inactive); in test [12] (measured here: combination with BGB at IC20, at 0.5 µM), -68.7% and -13.6%; in [12] (measured here: combination with cisplatin at IC20, at 0.5 µM) it was -148% and -31.4%; in test [13] (at 0.5 µM) it was -19.5% (inactive) and -5.86% (inactive); in test [13] (measured here: combo with BGB at IC20, at 0.5 µM), -19.9% and -0.815%; in [13] (measured here: combo with cisplatin at IC20, at 0.5 µM) it was -26.5% and -4.16%.
For the compound `CCOC(=O)C1=C[C@]2(CC)CCCN3CCc4c(n1c1ccccc41)[C@@H]32`, in test [1], the AC50 (usually the concentration giving half of the maximal activity seen) was 26.4 µM (active). The fold fluorescence in test [2] is 12.8 [at 142.7 µM] (inactive). Also, the compound was classed as inactive in test [3]. For the same compound, the z-score in test [4] (setting [16]) is 0.416 (inactive) and 0.251 (inactive); in test [4] (setting [17]), 0.313 and -0.628; in [6], 0.33 (inactive) and -0.95 (inactive) and -0.445 (inactive). For the same compound, the remaining NAD in test [14] is 10 nM (inactive). Also, in [5], the luciferase signal was 52 AU (inactive).
For the compound `Fc1ccc(C(c2ccc(F)cc2)N2CCN(C/C=C/c3ccccc3)CC2)cc1`, the call in test [1] and in test [3] was inactive. The fold fluorescence in [2] was 3.48 [at 123.6 µM] (inactive). For the same compound, the z-score in test [4] (setting [16]) was -1.68 (inactive) and -0.773 (inactive); in [4] (setting [17]), -0.315 and -0.0521; in [6], -1.04 (inactive) and -1.24 (inactive) and -2.23 (inactive). For the same compound, the remaining NAD in test [14] is 10 nM (inactive). Besides, the luciferase signal in test [5] was 116 AU (inactive).
As to `C[C@](N)(Cc1ccc(O)c(O)c1)C(=O)O`, the outcome in test [1], in [15] and in test [3] was inactive. The z-score was -1.52 (inactive) and -0.0357 (inactive) in [4] (setting [16]); -0.276 and -0.892 in [4] (setting [17]); -1.24 (inactive) and -0.53 (inactive) and -0.665 (inactive) in test [6]. In test [14], the remaining NAD is 10 nM (inactive). Moreover, in test [5], the luciferase signal was 68 AU (inactive).
